# Inconclusive results are not listed. The source made the active and inactive calls. Calls follow the shape of the dose curve; as a rule, active = well fitted inhibition curve with a large enough effect; inconclusive = small, poorly fitted or top-dose-only effect; inactive = flat fitted curve, though single readings scatter.
# Target: D(3) dopamine receptor (Homo sapiens) (UniProt P35462)
# Test: HTS Assay for Allosteric Antagonists of the Human D2 Dopamine Receptor: SAR in D3 Beta Arrestin Assay
# Conditions: DiscoveRx PathHunter D3 beta-arrestin, luminescence, 90 min; series mostly up to 57.1 µM
# From the text: There is great interest in identifying small molecule ligands for G-protein coupled receptors (GPCRs) as nearly 50% of all FDA-approved drugs target these important receptor proteins. […] Amongst the dopamine receptors (DARs), the D2 is arguably one of the most validated drug targets in neurology and psychiatry. For instance, all receptor-based antiparkinsonian drugs primarily work via stimulating the D2 DAR, whereas all FDA-approved antipsychotic agents are antagonists of this receptor. The D2 DAR is also therapeutically targeted in other disorders such as restless legs syndrome, tardive dyskinesia, Tourette's syndrome, and hyperprolactinemia. […] This is an selectivity assay to test the lead compounds against the D3 receptor, using a beta arrestin assay. NIH Molecular Libraries Probe Production Network [MLPCN] NIH Chemical Genomics Center [NCGC] Grant: NS0676421 PI Name: David Sibley, National Institutes of Neurological Disorders and Stroke
# DiscoveRx D3 cells were thawed from frozen stock and seeded at 2,100 cells/ 3 uL/well media (DiscoveRx Plating Reagent 2) with MultiDrop Combi dispenser (Thermo Scientific, Logan, UT) onto white tissue culture treated 1536-well Aurora plates (Brooks Automation, Chelmsford, MA) and allowed to attach overnight at 37 deg C, 5% CO2. Next, 23 nL/well of compound solutions in DMSO were added with a pintool transfer (Kalypsis, San Diego, CA). As the positive control, 1 uL/well dopamine (EC100, 57 uM final concentration) diluted in buffer (HBSS + 10 mM HEPES + SMB + 0.1% Tween-20) was dispensed to 1 column of each plate. The rest of the plate was dispensed with buffer only, 1 uL/well as well. The cells were stimulated by compounds or dopamine control for 90 minutes at 37 deg C, 5% CO2, after which 1.5 ul/well of DiscoveRx detection reagent was added with BioRAPTR FRD dispenser. The detection reagent was prepared by mixing of Galacton Star Substrate, Emerald II solution and PathHunter buffer (supplied by the assay kit) together at 1:5:19 proportion accordingly just prior to dispensing. The plates were incubated at ambient temperature for 1 hour and then the luminescent signal was read on ViewLux plate reader (PerkinElmer, Waltham, MA).
# Sequence of D(3) dopamine receptor (Homo sapiens) (P35462 whole entry, looked up): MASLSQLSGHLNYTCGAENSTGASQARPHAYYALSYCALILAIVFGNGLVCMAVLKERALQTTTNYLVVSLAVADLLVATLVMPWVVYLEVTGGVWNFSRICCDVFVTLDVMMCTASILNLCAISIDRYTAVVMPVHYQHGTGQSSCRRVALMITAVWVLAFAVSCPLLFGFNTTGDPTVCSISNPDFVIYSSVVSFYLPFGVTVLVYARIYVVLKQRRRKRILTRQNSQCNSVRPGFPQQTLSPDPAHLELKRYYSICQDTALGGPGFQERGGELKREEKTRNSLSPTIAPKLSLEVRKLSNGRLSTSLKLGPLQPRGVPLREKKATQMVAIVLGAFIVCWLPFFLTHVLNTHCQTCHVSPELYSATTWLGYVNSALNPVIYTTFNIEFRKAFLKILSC
row,SMILES,Potency
1,CN1C(=O)c2ccccc2[S@](=O)c2ccc(C(=O)NCc3ccc(Br)cc3)cc21,4.58 µM (active)
2,CCN1C(=O)c2ccccc2[S@](=O)c2ccc(C(=O)NCc3ccc(C#N)cc3)cc21,1.62 µM (active)
3,CN1C(=O)c2ccccc2[S@](=O)c2ccc(C(=O)NCc3cccnc3)cc21,14.5 µM (active)
4,CCN1C(=O)c2ccccc2[S@](=O)c2ccc(C(=O)NCc3ccc(F)cc3)cc21,3.24 µM (active)
5,OC1(c2ccc(Cl)cc2)CCN(Cc2c[nH]c3ccccc23)CC1,0.0646 µM (active)
6,CN1C(=O)c2ccccc2[S@](=O)c2ccc(C(=O)NCCc3cccs3)cc21,12.9 µM (active)
7,CN1C(=O)c2ccccc2[S@](=O)c2ccc(C(=O)NCc3ccc(Cl)cc3)cc21,10.2 µM (active)
8,CCN1C(=O)c2ccccc2[S@](=O)c2ccc(C(=O)N[C@H](C)c3ccc(Br)cc3)cc21,9.13 µM (active)
9,CN1C(=O)c2ccccc2S(=O)c2ccc(C(=O)NCCc3cccs3)cc21 (stereo not drawn),20.4 µM (active)
10,CN1C(=O)c2ccccc2[S@@](=O)c2ccc(C(=O)NCCc3cccs3)cc21,inactive
11,CCN1C(=O)c2ccccc2S(=O)c2ccc(C(=O)NCc3ccc(OC)cc3)cc21 (stereo not drawn),5.76 µM (active)
12,CN1C(=O)c2ccccc2[S@](=O)c2ccc(C(=O)NCCN3CCCC3)cc21,4.58 µM (active)
13,CCN1C(=O)c2ccccc2[S@](=O)c2ccc(C(=O)NCc3ccc(OC)cc3)cc21,2.89 µM (active)

# From PubChem BioAssay AID624500 (National Center for Advancing Translational Sciences (NCATS), 2012)
